RAD52 anneal inh: blocks human RAD52 DNA annealing; P43351; recombinant RAD52 DNA annealing, FRET fluorescence; inhibition, % at 18.7 µM; 0.46% of 360,000 active; AID 651710;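 active means every replicate showing at least 50% inhibition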
Target sequence (P43351 whole entry, looked up): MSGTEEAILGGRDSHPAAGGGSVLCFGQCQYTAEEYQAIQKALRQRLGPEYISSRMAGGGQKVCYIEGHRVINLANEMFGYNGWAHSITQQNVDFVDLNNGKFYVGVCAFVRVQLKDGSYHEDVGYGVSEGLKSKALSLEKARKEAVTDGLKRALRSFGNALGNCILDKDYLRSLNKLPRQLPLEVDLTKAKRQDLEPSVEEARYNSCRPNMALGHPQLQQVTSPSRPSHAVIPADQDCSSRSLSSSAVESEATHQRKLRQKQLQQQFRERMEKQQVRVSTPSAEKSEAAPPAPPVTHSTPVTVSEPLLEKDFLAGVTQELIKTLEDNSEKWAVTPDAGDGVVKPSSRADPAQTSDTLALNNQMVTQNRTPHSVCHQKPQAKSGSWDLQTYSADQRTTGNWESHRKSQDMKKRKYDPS
UBC13 polyUb: blocks human UBC13 polyubiquitin chain formation. P61088. TR-FRET. inhibition, % at 20 µM. 0.47% of 330,000 active. AID 485273; in the data active means inhibition above about 45%, passing the limit was not always enough
Target sequence (P61088 whole entry, looked up): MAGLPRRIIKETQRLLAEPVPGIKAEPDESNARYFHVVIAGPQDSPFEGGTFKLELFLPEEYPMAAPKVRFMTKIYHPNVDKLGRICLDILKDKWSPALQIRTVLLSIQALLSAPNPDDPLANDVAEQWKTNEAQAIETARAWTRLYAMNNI
PREPL inhibitor: inhibitors of human prolyl oligopeptidase-like enzyme PREPL; Q4J6C6; recombinant PREPL, fluorescence polarization activity-based probe; inhibition, % at 5.96 µM; 0.68% of 320,000 active; in the data active means inhibition above about 43%;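 further: 0% = enzyme with DMSO and 100% = wells lacking enzyme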
RAD54 inh: RAD54 (human) branch migration inhibition. inhibition, % at 10.4 µM. RAD54 Holliday junction branch migration, FAM/BHQ fluorescence. 0.14% of 360,000 active. Q92698;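 active means mean normalized replicate activity at least 40 and at least half of replicates scoring 40 or more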;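 further: 0% = median of neutral control wells and 100% = median of positive control wells; inhibitors cause a drop in the FAM fluorescence signal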
DNA FID counter: counter-screen for HCV NS3 helicase inhibitors: DNA intercalator displacement. DNA fluorescent intercalator displacement, fluorescence. inhibition, % at 7.9 µM. 0.17% of 290,000 active; in the data active means inhibition above about 37%;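 further: 0% = vehicle and 100% = reference compound; higher means more ethidium bromide displaced from hairpin DNA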
beta cell repl: induces beta-cell replication in MIN6 cells; MIN6 cells proliferation, ATPlite luminescence, 48 h; cells starved in 0.2% serum; 100% = growth in 10% serum; proliferation, % at 10 µM; 0.29% of 330,000 active; AID 2380;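 active means compounds whose signal lies at least 3.5 SD above the mean of all wells on their plate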;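 further: 0% = DMSO-treated cells in low-serum medium and 100% = 10% serum control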
Starred values were filed as active, the others as inactive; ! = not active in a repeat. Shown are actives, neighbours in structure and some others; about 1.3% of the full set was active somewhere.

`C[C@@H]1CN([C@H](C)CO)C(=O)Cc2cc(NC(=O)CCCN(C)C)ccc2O[C@H]1CN(C)Cc1ccc(-c2ccccc2)cc1` gave RAD52 anneal inh 73.4* and RAD54 inh 11.8.
`C#CCOCCOCCOCCNc1nc(N2CCN(C(=O)C(Cc3cc4ccccc4[nH]3)n3cc(C(N)Cc4ccc(O)cc4)nn3)CC2)nc(N2CCN(C(=O)C(CCC(=O)O)n3cc(C(N)C(C)CC)nn3)CC2)n1` (stereo not given) gave RAD52 anneal inh -14.5, UBC13 polyUb 9.6, PREPL inhibitor 30.9, RAD54 inh 4.0 and beta cell repl -3.9.
`CCOC(=O)c1nn(-c2ccc(C)cc2)c(=O)cc1OCC(=O)Nc1cc(C)ccc1OC` gave RAD52 anneal inh -3.3, UBC13 polyUb 15.1, PREPL inhibitor 12.2, RAD54 inh 5.8 and beta cell repl -4.4.
CN1C(=O)/C(=C/c2ccc(C(=O)Nc3ccc(O)cc3C(=O)O)cc2)SC1=S was read as RAD52 anneal inh 6.5, UBC13 polyUb -38.1, PREPL inhibitor 41.9, RAD54 inh -10.7, DNA FID counter 38.9* and beta cell repl -4.0.
Cc1ccn(C(=O)c2ccc(NC(=O)CC(C)C)cc2)n1 was read as UBC13 polyUb -2.2, PREPL inhibitor 71.1*, DNA FID counter -3.9 and beta cell repl 0.9.
Screening COc1ccccc1CN1C[C@@H]2N[C@H](C1)C2c1ccc(/C=C/c2ccccc2)cc1 (stereo not given in full) returned RAD52 anneal inh 68.0*.
For C[C@H](CO)N1C[C@H](C)[C@@H](CN(C)Cc2ccc(Cl)c(Cl)c2)Oc2ccc(NC(=O)CCCN(C)C)cc2CC1=O the results were RAD52 anneal inh 59.5* and RAD54 inh 19.5.
CC(C)Nc1nc(NCCN2CCCC2)c2sc(-c3ccccc3)cc2n1 was read as RAD52 anneal inh 76.1* and RAD54 inh 17.7.
Screening NC(=O)CCn1c(C(=O)c2cccc([N+](=O)[O-])c2)c2ccccc2[n+]1[O-] returned RAD52 anneal inh -14.3, UBC13 polyUb 5.5, PREPL inhibitor 0.8, RAD54 inh -15.8, DNA FID counter -10.2 and beta cell repl -1.0.
For CC(=O)c1cccc(-c2cnc3c(NC=O)cc(-c4ccc(F)cc4)cn23)c1 the results were RAD52 anneal inh -40.8 and RAD54 inh 1.0.
Screening O=C(CCCN1C(=O)c2cccc3cccc(c23)C1=O)NCc1cccnc1 returned RAD52 anneal inh 11.9, UBC13 polyUb 2.1, PREPL inhibitor -1.3, RAD54 inh 3.6, DNA FID counter -20.4 and beta cell repl -0.8.
Screening CCCCC(O)(CCN1CCOCC1)c1ccc(Cl)cc1 (stereo not given) returned RAD52 anneal inh -9.8, UBC13 polyUb 7.7, PREPL inhibitor 1.6, RAD54 inh -3.0, DNA FID counter 49.2* and beta cell repl 5.2.
CNC(=O)CSc1nc2ccccc2c(=O)n1C1CCCCC1 was read as RAD52 anneal inh -12.0, UBC13 polyUb -3.1, PREPL inhibitor 14.1, RAD54 inh -9.5, DNA FID counter -18.0 and beta cell repl -3.5.
Screening O=C(C1CCCCC1)N1C[C@@H]2N[C@H](C1)C2c1ccc(-c2ccccc2F)cc1 (stereo not given in full) returned RAD52 anneal inh 57.1*!.
For COc1ccc(OCCn2cc(/C=N/NC(=O)c3ccncc3)c3ccccc32)cc1 the results were RAD52 anneal inh -10.1, UBC13 polyUb 5.1, PREPL inhibitor 34.8, DNA FID counter -16.7 and beta cell repl 3.6.
Screening Cc1ccc(-n2ncc(C(=O)Nc3cc(Cl)cc(Cl)c3)c2C2CCNCC2)cc1C returned RAD52 anneal inh 31.1, RAD54 inh 4.8 and DNA FID counter 42.7*.
Screening CCN(CC)CCNC(=O)c1cn(CC)c2cc(N3CCN(C)CC3)c(F)cc2c1=O returned RAD52 anneal inh -0.3, UBC13 polyUb 14.8, PREPL inhibitor 0.8, RAD54 inh 26.6, DNA FID counter 38.0* and beta cell repl -0.3.
`O=C(NC1CCCC1)C1CCN(C(=O)c2ccc(Cl)cc2)CC1` gave RAD52 anneal inh -3.4, UBC13 polyUb 1.6, PREPL inhibitor 11.4, RAD54 inh -3.9, DNA FID counter -19.8 and beta cell repl -0.4.
Screening C[C@H]1CCCCO[C@@H](CN(C)Cc2ccc3c(c2)OCO3)[C@@H](C)CN([C@@H](C)CO)C(=O)c2cc(NS(=O)(=O)c3ccc(Cl)cc3)ccc2O1 returned RAD52 anneal inh 55.0*! and RAD54 inh -1.1.
`CC(=O)Nc1cc(OC(C)=O)c2nonc2c1OC(C)=O` gave UBC13 polyUb -39.1, PREPL inhibitor 56.4*, RAD54 inh 2.5, DNA FID counter 4.4 and beta cell repl -4.5.
C[C@@H]1CN([C@@H](C)CO)C(=O)Cc2cc(NS(=O)(=O)c3cccs3)ccc2O[C@H]1CN(C)Cc1ccc(Cl)c(Cl)c1 was read as RAD52 anneal inh 50.8* and RAD54 inh -2.0.
For C[C@H](CO)N1C[C@H](C)[C@H](CN(C)Cc2ccc(-c3ccccc3)cc2)Oc2ccc(NC(=O)CCCN(C)C)cc2CC1=O the results were RAD52 anneal inh 52.8* and RAD54 inh 2.0.
Screening C[C@@H]1CN([C@H](C)CO)S(=O)(=O)c2ccc(C#Cc3ccc(F)cc3)cc2O[C@H]1CN(C)C(=O)CN(C)C returned RAD52 anneal inh 61.3* and RAD54 inh 13.5.
`CO[C@@H]1CN(C)C(=O)c2cc(NC(=O)Nc3ccccc3)ccc2OC[C@@H](C)N(C(=O)Nc2c(C)noc2C)C[C@@H]1C` gave RAD52 anneal inh 11.2 and RAD54 inh -4.7.
For Cc1ccccc1S(=O)(=O)NCC[C@H]1CC[C@H](NC(=O)C2CCOCC2)[C@H](CO)O1 the results were RAD52 anneal inh 3.1 and RAD54 inh -5.5.
Screening O=C(c1ccc(S(=O)(=O)N2CCCCCC2)cc1)N1CCC(CN2C(=O)c3cccc4cccc(c34)C2=O)CC1 returned UBC13 polyUb 45.9*, PREPL inhibitor 7.6, RAD54 inh -0.4, DNA FID counter -1.1 and beta cell repl -5.8.
Screening Cc1cc(NC(=O)CSc2cc(C)c3ccccc3n2)no1 returned RAD52 anneal inh -19.9, UBC13 polyUb 20.3, PREPL inhibitor 4.4, RAD54 inh -2.6 and beta cell repl 7.3.
For Cc1ccc(S(=O)(=O)N(C)C[C@H]2OCCCC[C@H](C)Oc3ccc(NS(C)(=O)=O)cc3C(=O)N([C@@H](C)CO)C[C@H]2C)cc1 the results were RAD52 anneal inh 4.8 and RAD54 inh -0.3.
For Cc1ccc(-c2ccc(C3[C@@H]4CN(S(=O)(=O)c5ccccc5)C[C@H]3N4)cc2)cc1 (stereo not given in full) the results were RAD52 anneal inh 97.9*!.
Screening CN1CCc2c(sc3c2C(=O)NC(c2cccc(OC(=O)c4cccs4)c2)N3)C1 (stereo not given) returned RAD52 anneal inh -103.5, UBC13 polyUb 0.5, PREPL inhibitor 51.5*, RAD54 inh -18.5, DNA FID counter 5.1 and beta cell repl 3.0.
CNC[C@@H]1OCCCC[C@H](C)Oc2ccc(NC(=O)Nc3ccc(OC)cc3)cc2C(=O)N([C@H](C)CO)C[C@H]1C was read as RAD52 anneal inh -116.6 and RAD54 inh -4.9.

Screens deposited in PubChem BioAssay by several laboratories.
